Experimental data reported in PubChem BioAssay.
Calls of active or inactive are those of the source. Unless noted, no rule for the calls is given here.

Legend:
[1] = A549 cell viability effects, profiling panel, calcein-AM fluorescence, 48 h, basal (AID 1162); conditions: higher = more signal; also: test concentration not given here
[2] = adipocyte viability effects, profiling panel, cell-based, 3T3-L1 adipocytes, calcein-AM fluorescence, 48 h, basal (AID 1163); conditions: 3T3-L1 adipocytes viability, higher = more signal; also: test concentration not given here
[3] = HepG2 cell viability effects, profiling panel, calcein-AM fluorescence, 48 h, basal (AID 1164); conditions: higher = more signal; also: test concentration not given here
[4] = MM1S cell viability effects, profiling panel, calcein-AM fluorescence, 48 h, basal (AID 1165); conditions: higher = more signal;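 also: viability of MM1S multiple myeloma cells under basal unstimulated conditions; test concentration not given here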
[5] = basal RPMI8226 viability, no added stimulus, profiling panel, cell-based, calcein-AM fluorescence, 48 h, PK04 Diversity Set (AID 1166); conditions: RPMI8226 myeloma viability, higher = more signal;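 also: cells grown under basal conditions without added stimulus; test concentration not given here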
[6] = basal HepG2 mitochondrial membrane potential changes, profiling panel, cell-based, JC-1 fluorescence, 24 h, 100 nL compound (AID 1167); conditions: higher = more signal; also: test concentration not given here
[7] = basal 3T3-L1 adipocyte mitochondrial potential changes, profiling panel, cell-based, JC-1 fluorescence, 3T3-L1 adipocytes, 24 h, 100 nL compound (AID 1168); conditions: JC-1 mitochondrial fluorescence, higher = more signal, called active from +8 up or from −8 down; also: test concentration not given here
[8] = basal RPMI8226 mitochondrial membrane potential changes, profiling panel, cell-based, JC-1 fluorescence, 24 h, 100 nL compound (AID 1169); conditions: RPMI8226 myeloma, JC-1 mitochondrial potential fluorescence, higher = more signal; also: test concentration not given here
[9] = basal MM1S mitochondrial membrane potential changes, profiling panel, cell-based, JC-1 fluorescence, 24 h, 100 nL compound (AID 1170); conditions: higher = more signal; also: test concentration not given here
[10] = A549 lung cancer cell viability effects, profiling panel, resazurin fluorescence, 24 h, PK04 Diversity Set (AID 1171); conditions: higher = more signal, called active from +8 up or from −8 down; also: test concentration not given here
[11] = HepG2 liver cancer cell viability effects, profiling panel, resazurin fluorescence, 24 h, PK04 Diversity Set (AID 1172); conditions: higher = more signal; also: test concentration not given here
[12] = basal S. cerevisiae growth modulation, no modifier, primary screen, OD600, strain BY4716, 24 h, basal condition (AID 1173); conditions: OD600, 24 h, higher = more signal, called active from +8 up or from −8 down
[13] = MM1S myeloma cell viability, profiling panel, resazurin fluorescence, basal, 24 h, PK04 Diversity Set (AID 1174); conditions: higher = more signal, called active from +8 up or from −8 down;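 also: MM1S multiple myeloma cell line; test concentration not given here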
[14] = biological target: Dihydroorotate dehydrogenase (quinone), mitochondrial (Plasmodium falciparum (isolate 3D7)) (UniProt Q08210); assay: PfDHODH enzyme inhibitors, primary screen, biochemical, C-terminal His tag, absorbance 600 nm (AID 1175); conditions: DCIP absorbance 600 nm, higher = more signal, called active from +8 up or from −8 down;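 also: recombinant parasite enzyme with a five histidine tag at its C terminus; test concentration not given here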
Dihydroorotate dehydrogenase (quinone), mitochondrial (Plasmodium falciparum (isolate 3D7)), sequence (Q08210 whole entry, looked up): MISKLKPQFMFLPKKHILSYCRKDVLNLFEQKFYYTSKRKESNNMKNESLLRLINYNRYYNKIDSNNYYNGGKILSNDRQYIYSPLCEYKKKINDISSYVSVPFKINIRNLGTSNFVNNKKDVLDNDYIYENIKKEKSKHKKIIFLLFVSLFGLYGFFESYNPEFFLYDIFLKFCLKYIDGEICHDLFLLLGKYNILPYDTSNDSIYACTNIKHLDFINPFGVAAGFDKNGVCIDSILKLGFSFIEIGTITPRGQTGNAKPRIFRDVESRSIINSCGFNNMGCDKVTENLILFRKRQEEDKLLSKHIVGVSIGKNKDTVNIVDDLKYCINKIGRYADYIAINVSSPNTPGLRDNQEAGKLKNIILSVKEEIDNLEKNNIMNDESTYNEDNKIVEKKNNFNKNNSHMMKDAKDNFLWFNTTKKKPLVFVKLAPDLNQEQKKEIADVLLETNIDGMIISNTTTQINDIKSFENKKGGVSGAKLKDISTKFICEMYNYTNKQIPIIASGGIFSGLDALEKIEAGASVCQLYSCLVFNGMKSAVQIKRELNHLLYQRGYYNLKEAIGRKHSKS

[15] = P. aeruginosa biofilm formation inhibitors, primary screen, strain PAO1, LB-PBS medium, absorbance 600 nm (AID 1176); also: test concentration not given here; conditions: P. aeruginosa PAO1 growth/biofilm, A600, 12 h; higher = more signal
[16] = S. cerevisiae RM11-1a growth modifiers, primary screen, strain RM11-1a, OD600, basal, 24 h (AID 1177); conditions: OD600, 24 h, higher = more signal, called active from +8 up or from −8 down;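 also: cultures grown under basal conditions with no added stressor; test concentration not given here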
[17] = E. coli acrAB mutant growth effects, primary screen, E. coli filamentation inducers, strain DRC39, OD650, 24 h (AID 1178); conditions: higher = more signal, called active from +8 up or from −8 down;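 also: growth measured as culture turbidity by optical density at 650 nm; test concentration not given here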
[18] = E. coli acrAB mutant growth effects, primary screen, E. coli filamentation inducers, strain DRC39, OD650, 48 h (AID 1179);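 also: screen aims at cell division blockers that make cells filament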; conditions: E. coli DRC39 delta-acrAB growth, higher = more signal, called active from +8 up or from −8 down
[19] = RPMI8226 myeloma cell viability, profiling panel, resazurin fluorescence, basal, 24 h, PK04 Diversity Set (AID 1180); conditions: higher = more signal;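 also: RPMI8826 multiple myeloma cell line at 5000 cells per well; test concentration not given here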
[20] = biological target: E3 ubiquitin-protein ligase XIAP (Homo sapiens) (UniProt P98170); assay: XIAP binders, primary screen, biophysical, small-molecule microarray, fluorescence 635 nm (AID 1181); conditions: small-molecule microarray binding, higher = more signal;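 also: score merges 667 nm emission and signal to noise over triplicate slides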
E3 ubiquitin-protein ligase XIAP (Homo sapiens), sequence (P98170 whole entry, looked up): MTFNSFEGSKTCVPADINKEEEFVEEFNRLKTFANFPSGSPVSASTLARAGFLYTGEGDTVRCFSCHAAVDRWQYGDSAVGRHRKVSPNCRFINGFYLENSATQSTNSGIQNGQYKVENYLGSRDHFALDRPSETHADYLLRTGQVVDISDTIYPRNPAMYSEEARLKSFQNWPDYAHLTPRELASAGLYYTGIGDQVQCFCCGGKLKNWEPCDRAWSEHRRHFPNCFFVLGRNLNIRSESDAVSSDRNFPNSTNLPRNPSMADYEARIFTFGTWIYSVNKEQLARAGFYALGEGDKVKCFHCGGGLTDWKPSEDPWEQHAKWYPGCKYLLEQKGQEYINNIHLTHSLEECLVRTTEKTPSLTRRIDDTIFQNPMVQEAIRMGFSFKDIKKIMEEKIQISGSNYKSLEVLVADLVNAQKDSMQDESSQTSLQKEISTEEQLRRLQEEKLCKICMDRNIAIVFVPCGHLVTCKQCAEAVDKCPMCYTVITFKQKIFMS

| SMILES | z-score [1] | z-score [2] | z-score [3] | z-score [4] | z-score [5] | z-score [6] | z-score [7] | z-score [8] | z-score [9] | z-score [10] | z-score [11] | z-score [12] | z-score [13] | composite z-score [14] | z-score [15] | z-score [16] | z-score [17] | z-score [18] | z-score [19] | composite z-score [20] |
| --- | --- | --- | --- | --- | --- | --- | --- | --- | --- | --- | --- | --- | --- | --- | --- | --- | --- | --- | --- | --- |
| COCCOC(=O)N1C(=O)[C@@]2(c3cc(C#Cc4ccc(OC)cc4)ccc31)[C@H](C(=O)N1CCc3cc(OC)c(OC)cc3C1)[C@H]1C(=O)O[C@H](c3ccccc3)[C@H](c3ccccc3)N1[C@@H]2c1ccc(OCCO)cc1 | -0.403 | 1.41 | -1.13 | -0.0142 | -1.38 | -0.999 | 2.31 (inactive) | -0.223 | -0.919 | -0.0945 (inactive) | -0.562 | 1.39 (inactive) | -0.12 (inactive) | -0.0739 (inactive) | 1.27 (inactive) | 2.92 (inactive) | -0.997 (inactive) | -1.19 (inactive) | 0.54 | 0.365 |
| O=C1C[C@@](C(=O)O)(c2ccc([N+](=O)[O-])cc2)[C@@H](c2ccc(CO)cc2)N1CC12CC3CC(CC(C3)C1)C2 | 0.0051 | 0.0068 | 0.313 | -1.49 | -2.4 | 0.609 | 0.473 (inactive) | -0.15 | -0.811 | 0.689 (inactive) | -0.246 | -0.418 (inactive) | -0.646 (inactive) | -3.13 (inactive) | 0.692 (inactive) | 1.08 (inactive) | 0.667 (inactive) | 0.507 (inactive) | -0.474 | -0.234 |
| COc1ccc(C(=O)Nc2ccc(CN3C(=O)[C@]4(O[C@H](CCn5cc([C@H](O)c6ccccc6)nn5)[C@@H]([Si](C)(C)c5ccc(OC)cc5)[C@@H]4C)c4ccccc43)cc2)cc1 | -0.0731 | -0.145 | -4.03 | -2.67 | -3.84 | 1.48 | 0.374 (inactive) | -1.12 | -2.36 | -1.64 (inactive) | -1.34 | -0.884 (inactive) | -3.17 (inactive) | -0.0934 (inactive) | 1.55 (inactive) | 1.63 (inactive) | 0.938 (inactive) | 0.63 (inactive) | -3.24 | 0.0623 |
| CC(C)[Si](C#C[Si](C(C)C)(C(C)C)C(C)C)(O[C@H](C)c1cn(Cc2cccc(Cl)c2)nn1)C(C)C | 1.85 | -0.667 | 1.12 | 0.673 | 0.133 | 1.37 | 0.159 (inactive) | -0.0288 | 0.238 | 1.15 (inactive) | 0.205 | 0.916 (inactive) | 1.77 (inactive) | 0.621 (inactive) | 0.444 (inactive) | 0.0575 (inactive) | 2.07 (inactive) | 1.52 (inactive) | 1.68 | -0.205 |
